Hsp70 activator = Hsp70 transcriptional activation, primary screen; HeLa Hsp70 promoter luciferase reporter, luminescence; scaled: vehicle 0, proteasome-inhibitor control 100%; activation, % at 10 µM; 200,000 compounds, 0.04% hits;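 active = activation above the mean across all tested compounds plus 3 SD, cutoff set per campaign, cut at about 5.5% in these data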
GalR3 antag = antagonists of human GalR3; O60755; HEK293 GalR3-CNG cAMP membrane potential fluorescence; galR3 body fused to GalR1 C-terminus; inhibition, % at 3 µM; 360,000 compounds, 0.44% hits; AID 651719;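 active = inhibition above the screen-wide average plus 3 SD, cut at about 13% in these data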;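 note: forskolin and galanin both at EC90 stimulate the cells; cAMP rise reported by CNG channel membrane potential dye signal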
Target sequence (O60755 1-299 limits assumed): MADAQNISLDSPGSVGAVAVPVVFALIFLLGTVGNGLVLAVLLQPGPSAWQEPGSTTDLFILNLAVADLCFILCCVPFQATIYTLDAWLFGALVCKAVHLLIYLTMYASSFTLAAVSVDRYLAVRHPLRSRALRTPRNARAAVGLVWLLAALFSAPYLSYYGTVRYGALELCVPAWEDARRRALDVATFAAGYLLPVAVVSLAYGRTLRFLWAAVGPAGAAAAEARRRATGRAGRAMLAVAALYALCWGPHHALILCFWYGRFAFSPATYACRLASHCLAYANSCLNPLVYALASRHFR
GAA850 FXN act = increases GAA850 frataxin promoter reporter activity; HEK293 lucGAA850 FXN promoter luciferase reporter, 24 h; percent of 10 µM SAHA response; activation, % at 6 µM; 360,000 compounds, 0.56% hits;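 active = activation above the average of all compounds screened plus 3 SD, cutoff fixed separately per campaign, cut at about 7.5% in these data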
HIF act = HIF pathway transcriptional activation; U2OS HRE-luciferase reporter, luminescence; normalized: DMSO 0%, desferrioxamine 100%; activation, % at 7.5 µM (by protocol); 300,000 compounds, 0.32% hits;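 active = mean activation of at least 10% of the iron chelator positive control signal, with at least half of replicates also reaching 10%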
SMARCA2 act = SMARCA2 function activation, primary screen; MG213 cells, MMTV-luciferase reporter, dexamethasone, overnight; activation, % at 9.1 µM; 370,000 compounds, 1% hits; AID 652017; in the data active = activation above about 7.8%
GalR3 conf = confirmation of human galanin receptor 3 antagonists; shares compounds with GalR3 antag; HEK293 GalR3 CNG cAMP biosensor, membrane potential fluorescence; galR3 fused to GalR1 carboxy tail; challenged with forskolin and galanin at EC90; inhibition, % at 3 µM; 1,600 compounds, 59% hits;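 active = inhibition above the primary screen's cutoff, the mean inhibition of all screened compounds plus 3 SD, cut at about 13% in these data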
HEK-CNG parental = counter-screen for GalR3 antagonists: nonspecific agonists in parental HEK-CNG cells; activation, % at 3 µM; 1,600 compounds, 10% hits; HEK293-CNG parental cells, cAMP membrane potential fluorescence; normalised: DMSO wells 0%, forskolin wells 100%; shares compounds with GalR3 antag; AID 652268; in the data active = activation above about 1.3%
Numbers stand for hits. Compounds with a hit are over-represented: about 2.2% of the library has one in this group of screens.

Results for O=C(Nc1cccc(N=Cc2cc(Br)cc(Br)c2O)c1)c1ccco1 ?
Hsp70 activator: inactive; GalR3 antag: 17; GAA850 FXN act: inactive; HIF act: inactive; SMARCA2 act: inactive; GalR3 conf: 14; HEK-CNG parental: inactive

What do the screens show for `COc1cccc(CC(=O)O[C@@H]2CCC[C@@]3(C(=O)N(Cc4ccccc4)c4ccccc43)[C@H]2NC(=O)CCc2ccccc2)c1`?
SMARCA2 act: inactive

What do the screens show for `CCn1cc(CNC(=O)c2ccc(OC3CCN(Cc4ccccn4)CC3)cc2)cn1`?
GalR3 antag: inactive; GAA850 FXN act: inactive; HIF act: inactive; SMARCA2 act: inactive

Results for COc1cccc(N2CCN(CC(=O)NCc3c(F)cccc3F)CC2)c1 ?
SMARCA2 act: inactive

How did COc1ccc(NC(=O)Cn2c3ccc(OC)cc3c3nc4n(c(=O)c32)CCS4)cc1 do in these assays?
GalR3 antag: inactive; GAA850 FXN act: inactive; HIF act: inactive; SMARCA2 act: inactive

What do the screens show for `O=[N+]([O-])c1cccc(N=NNc2cccc([N+](=O)[O-])c2)c1`?
GalR3 antag: inactive; GAA850 FXN act: inactive; SMARCA2 act: inactive

How did COc1ccc(C(=O)CSc2nnc(Cn3cnc4ccccc43)o2)cc1 do in these assays?
Hsp70 activator: inactive; GalR3 antag: 95; GAA850 FXN act: inactive; HIF act: inactive; SMARCA2 act: inactive; GalR3 conf: 111; HEK-CNG parental: inactive

Results for O=C(Nc1ccc2[nH]c(=O)[nH]c2c1)c1ccc([N+](=O)[O-])o1 ?
GalR3 antag: inactive; GAA850 FXN act: inactive; SMARCA2 act: inactive

What do the screens show for `O=C(NCc1ccccc1)OC1CC2CC1[C@H]1CCCCN1C2` (stereo not given in full)?
SMARCA2 act: inactive

How did O=S(Cc1ccc(Br)cc1)Cc1nnc(SCc2c(Cl)cccc2Cl)n1-c1ccccc1 (stereo not given) do in these assays?
Hsp70 activator: inactive; GAA850 FXN act: inactive; HIF act: inactive

How did CCOC(=O)c1ccc(Oc2cn[nH]c2-c2ccc(O)cc2O)cc1 do in these assays?
GalR3 antag: 17; GAA850 FXN act: inactive; HIF act: inactive; SMARCA2 act: inactive; GalR3 conf: inactive; HEK-CNG parental: 4.4

How did COc1cc(Cn2c(-c3ccc(O)c(OC)c3)nc3ccccc32)ccc1O do in these assays?
GalR3 antag: 23; GAA850 FXN act: inactive; HIF act: inactive; SMARCA2 act: inactive; GalR3 conf: 17; HEK-CNG parental: inactive

What do the screens show for `O=C(COc1ccc(C(=O)c2ccccc2)cc1)Nc1cccnc1`?
GalR3 antag: 97; GAA850 FXN act: inactive; HIF act: inactive; SMARCA2 act: inactive; GalR3 conf: 108; HEK-CNG parental: inactive

What do the screens show for `COc1ccc(C(=O)c2coc(-c3ccccc3C(=O)O)c2C(=O)O)cc1`?
Hsp70 activator: inactive; GalR3 antag: 14; GAA850 FXN act: inactive; HIF act: inactive; SMARCA2 act: inactive; GalR3 conf: inactive; HEK-CNG parental: inactive

What do the screens show for `Cc1cc(=O)[nH]c2ccc(S(=O)(=O)NCc3ccccc3)cc12`?
GalR3 antag: 57; GAA850 FXN act: inactive; HIF act: inactive; SMARCA2 act: inactive; GalR3 conf: 27; HEK-CNG parental: inactive

How did COc1ccc(C(=O)OC(C)CN2CCOCC2)cc1OC (stereo not given) do in these assays?
Hsp70 activator: inactive; GAA850 FXN act: inactive; HIF act: inactive; SMARCA2 act: inactive; GalR3 conf: inactive; HEK-CNG parental: inactive

Results for COc1cc(CCCN2C(N)=NC[C@@H]2c2ccccc2)cc(OC)c1OC ?
GAA850 FXN act: inactive; HIF act: inactive; SMARCA2 act: inactive; GalR3 conf: inactive; HEK-CNG parental: inactive

Results for CCOC(=O)c1cc(-c2ccc(C#N)cc2)nc2c1c(C)nn2CCC#N ?
Hsp70 activator: inactive; GalR3 antag: 22; GAA850 FXN act: inactive; HIF act: inactive; SMARCA2 act: inactive; GalR3 conf: inactive; HEK-CNG parental: 1.7

How did CCSc1nsc(NC(=O)Nc2cccc(F)c2)n1 do in these assays?
GalR3 antag: 69; GAA850 FXN act: inactive; HIF act: inactive; SMARCA2 act: inactive; GalR3 conf: 28; HEK-CNG parental: inactive

Results for CCOCCCNC(=S)N1CCN(Cc2ccc3c(c2)OCO3)CC1 ?
Hsp70 activator: inactive; GalR3 antag: 15; GAA850 FXN act: inactive; HIF act: inactive; SMARCA2 act: inactive; GalR3 conf: inactive; HEK-CNG parental: inactive

How did COCc1cc(N2CCN(C(=O)OC(C)(C)C)C[C@H]2C)ccc1N1CCN(Cc2ccccc2)[C@H](C)C1 do in these assays?
GalR3 antag: inactive; SMARCA2 act: inactive

How did CCn1cc([N+](=O)[O-])c(C(=O)N2N=C(c3ccc(Cl)c(Cl)c3)CC2c2ccccc2O)n1 (stereo not given) do in these assays?
Hsp70 activator: inactive; GalR3 antag: 15; GAA850 FXN act: inactive; HIF act: inactive; SMARCA2 act: inactive; GalR3 conf: 20; HEK-CNG parental: inactive

Results for CCCCCCCn1c2c(c(=N)c3ccccc31)CCC2 ?
Hsp70 activator: inactive; GalR3 antag: 42; GAA850 FXN act: inactive; HIF act: inactive; SMARCA2 act: inactive; GalR3 conf: 58; HEK-CNG parental: 7.3

What do the screens show for `COCCN1CCN(C(=O)c2ccc3nc(Cc4ccc(OC)c(OC)c4)oc3c2)CC1`?
GalR3 antag: 88; GAA850 FXN act: inactive; HIF act: inactive; SMARCA2 act: inactive; GalR3 conf: 48; HEK-CNG parental: inactive

What do the screens show for `C#Cc1ccc(NC(=O)C2(C)CCN2C(=O)Cc2ccc(C(C)C)cc2)cc1` (stereo not given)?
GalR3 antag: 84; GAA850 FXN act: inactive; SMARCA2 act: inactive; GalR3 conf: 92; HEK-CNG parental: inactive

Results for CCCCn1c(=O)[nH]c(=O)c2c1nc(CN1C(=O)c3ccccc3S1(=O)=O)n2CCC ?
Hsp70 activator: inactive; GalR3 antag: inactive; GAA850 FXN act: inactive; HIF act: inactive; SMARCA2 act: inactive

How did CCN1/C(=C/c2sc(-c3ccccc3C)c[n+]2C)Sc2ccccc21 do in these assays?
Hsp70 activator: inactive; GalR3 antag: 51; GAA850 FXN act: inactive; HIF act: inactive; SMARCA2 act: inactive; GalR3 conf: 72; HEK-CNG parental: 2.2

How did O=C(c1ccc(Cl)cc1)c1cnc(-c2ccc(Cl)cc2)s1 do in these assays?
Hsp70 activator: inactive; GalR3 antag: inactive; GAA850 FXN act: inactive; HIF act: inactive; SMARCA2 act: inactive

What do the screens show for `CCN=C1NC(c2ccc(C(F)(F)F)cc2)C(C(=O)OC)=C(C)N1Cc1ccccc1C(F)(F)F` (stereo not given)?
GalR3 antag: inactive; SMARCA2 act: inactive

How did N#CC(C#N)=C(Nc1ccc(F)cc1)SCc1cccc(Br)c1 do in these assays?
Hsp70 activator: inactive; GalR3 antag: 92; GAA850 FXN act: inactive; HIF act: inactive; SMARCA2 act: inactive; GalR3 conf: 100; HEK-CNG parental: inactive
